In the supplement of paper PMC13380429:

Test system: Vero E6 infected with SARS-CoV-2
Assay: inhibition of SARS-CoV-2 cytopathic effect; higher = more antiviral protection, active = above 15
Settings: 1 nM; 48 h

Row | Structure (SMILES) | inhibition of SARS-CoV-2 cytopathic effect
1 | CCCOc1ccc2[nH]c(NC(=O)OC)nc2c1 [oxibendazole] | -2.12% (inactive)
2 | O=C(O)C(Cl)Cl [dichloroacetate] | 4.14% (inactive)
3 | O=C(O)c1ccc(OCCn2ccnc2)cc1 [dazoxiben] | 1.06% (inactive)
4 | C[C@@H](NCc1cc(Br)cc2nc(O)c(O)nc12)P(=O)(O)O | -0.47% (inactive)
5 | CC[C@H](C)[C@H](N)C1=N[C@H](C(=O)N[C@@H](CC(C)C)C(=O)N[C@H](CCC(=O)O)C(=O)N[C@H](C(=O)N[C@H]2CCCCNC(=O)[C@H](CC(N)=O)NC(=O)[C@@H](CC(=O)O)NC(=O)[C@H](Cc3cnc[nH]3)NC(=O)[C@@H](Cc3ccccc3)NC(=O)[C@H]([C@@H](C)CC)NC(=O)[C@@H](CCCN)NC2=O)[C@@H](C)CC)CS1 [bacitracin] | -0.71% (inactive)
6 | CCOc1ccc(NC(=S)N2CCC(C(O)(c3ccccc3)c3ccccc3)CC2)cc1 | -2.59% (inactive)
7 | CCN1CCN(Cc2ccc(-c3cc4c(N[C@H](C)c5ccccc5)ncnc4[nH]3)cc2)CC1 | 1.55% (inactive)
8 | C[C@](O)(COc1ccc(C#N)cc1)C(=O)Nc1ccc(C#N)c(C(F)(F)F)c1 [ostarine] | -0.2% (inactive)
9 | COc1ccc2c(c1)C(C(=O)N(Cc1ccc(N(C)C)cc1)c1ccc(C(C)C)cc1)CCC2 (stereo not given) | -2.02% (inactive)
10 | CCS(=O)(=O)CCn1c([N+](=O)[O-])cnc1C [tinidazole] | -3.22% (inactive)
11 | CCOc1ccccc1OC(c1ccccc1)C1CNCCO1 (stereo not given) [reboxetine] | 0.65% (inactive)
12 | CCNC(=O)CCC/C=C\C[C@@H]1[C@@H](/C=C/[C@@H](O)CCc2ccccc2)[C@H](O)C[C@@H]1O [bimatoprost] | -2.31% (inactive)
13 | CCOC(=O)c1ncc2[nH]c3cccc(OC(C)C)c3c2c1C | 2.48% (inactive)
14 | Cn1c(=O)c2c(ncn2CCOC(=O)C(C)(C)Oc2ccc(Cl)cc2)n(C)c1=O [etofylline-clofibrate] | 4.94% (inactive)
15 | COc1ccc2cc1Oc1ccc(cc1)C[C@H]1c3c(cc4c(c3Oc3cc5c(cc3OC)CCN(C)[C@@H]5C2)OCO4)CCN1C [cepharanthine] | -0.29% (inactive)
16 | COc1cc(C(=O)N(CC[C@H]2CCCN2C)C/C(C)=C/c2ccccc2F)cc(OC)c1OC (racemic) | -0.69% (inactive)
17 | CC(C)(C)c1cc(C(C)(C)C)c2c(c1)C(O)(C(F)(F)F)C(=O)O2 (racemic) | 5.52% (inactive)
18 | O=C(O)Cn1c2c(c3cc(F)ccc31)CN(C(=O)c1cccc3ccccc13)CC2 [setipiprant] | -1.54% (inactive)
19 | O=c1[nH]c(CCl)nc2sc3c(c12)CCCC3 | -1.17% (inactive)
20 | O=C(Nc1ccc(C(=O)O)c(O)c1)c1ccccc1 [benzoylpas] | 0.82% (inactive)

Row | Structure (SMILES) | inhibition of SARS-CoV-2 cytopathic effect
21 | C/C(=N\c1ccccc1N)c1c(C)cc(=O)n(O)c1O | -2.19% (inactive)
22 | CNC(=O)c1c(I)c(C(=O)NCC(=O)Nc2c(I)c(C(=O)O)c(I)c(C(=O)NCCO)c2I)c(I)c(N(C)C(C)=O)c1I [ioxaglic-acid] | 1.6% (inactive)
23 | O=C(O)CCC(=O)OC[C@@H](NC(=O)C(Cl)Cl)[C@H](O)c1ccc([N+](=O)[O-])cc1 [chloramphenicol-sodium-succinate] | 3.1% (inactive)
24 | CC(C)(C#N)c1ccc(N2C(=O)OCc3cnc4ccc(-c5cnc6ccccc6c5)cc4c32)cc1 | 4.95% (inactive)
25 | Cc1ccc2c(-c3ccccc3)nc(=O)n(C(C)C)c2c1 [proquazone] | 0.68% (inactive)
26 | Cc1cccc(NC(=O)N[C@@H]2N=C(c3ccccc3)c3ccccc3N(C)C2=O)c1 | -0.47% (inactive)
27 | C[C@@H]1CN(c2c(F)c(N)c3c(=O)c(C(=O)O)cn(C4CC4)c3c2F)C[C@H](C)N1 [sparfloxacin] | 2.08% (inactive)
28 | CO[C@@H]1[C@@H](O[C@@H]2O[C@H](C)[C@@H](O[C@H]3C[C@@](C)(O)[C@@H](OC(=O)CC(C)C)[C@H](C)O3)[C@H](N(C)C)[C@H]2O)[C@@H](CC=O)C[C@@H](C)[C@@H](O)/C=C/C=C/C[C@@H](C)OC(=O)C[C@H]1OC(C)=O [josamycin] | 2.65% (inactive)
29 | CCN1CCC[C@H]1CNC(=O)c1c(OC)ccc(Br)c1OC [remoxipride] | -2.39% (inactive)
30 | CC(C)CC(=O)N[C@H](C(=O)N[C@H](C(=O)N[C@@H](CC(C)C)[C@@H](O)CC(=O)N[C@@H](C)C(=O)N[C@@H](CC(C)C)[C@@H](O)CC(=O)O)C(C)C)C(C)C [pepstatin] | 1.4% (inactive)
31 | COc1cc2c(cc1OC)[C@@H](Cc1cc(OC)c(OC)c(OC)c1)[N+](C)(CCCOC(=O)CC/C=C/CCC(=O)OCCC[N+]1(C)CCc3cc(OC)c(OC)cc3[C@H]1Cc1cc(OC)c(OC)c(OC)c1)CC2 (stereo not given in full) [mivacurium] | -2.73% (inactive)
32 | COc1cc2ncnc(Nc3ccc(Cl)cc3F)c2cc1OC | 1.92% (inactive)
33 | Cn1nnc(-c2ccc(-c3ccc(N4C[C@H](CO)OC4=O)cc3F)cn2)n1 [tedizolid] | -0.87% (inactive)
34 | CCc1c(-c2ccccc2)c(-c2ccccc2)nn1-c1ccccc1-c1cccc(OCC(=O)O)c1 | -2.24% (inactive)
35 | COc1cc2c(cc1Cc1cccc(Cl)c1F)c(=O)c(C(=O)O)cn2[C@H](CO)C(C)C [elvitegravir] | 2.45% (inactive)
36 | Cc1ccc2c(c1)[C@]13CCCC[C@@H]1[C@H](C2)N(C)CC3 [dimemorfan] | 0% (inactive)
37 | COC(=O)N[C@H](C(=O)N1CCC[C@H]1c1ncc(-c2ccc(-c3ccc(-c4cnc([C@@H]5CCCN5C(=O)[C@@H](NC(=O)OC)C(C)C)[nH]4)cc3)cc2)[nH]1)C(C)C [daclatasvir] | -1.73% (inactive)
38 | COC(=O)Nc1nc2cc(C(=O)c3ccccc3)ccc2[nH]1 [mebendazole] | -1.33% (inactive)
39 | c1ccc(CN(CC2=NCCN2)c2ccccc2)cc1 [antazoline] | -3.99% (inactive)
40 | C[C@]12C=CC(=O)C=C1CC[C@@H]1[C@@H]2[C@@H](O)C[C@@]2(C)[C@H]1CC[C@]2(O)C(=O)COC(=O)CCC(=O)O [prednisolone-hemisuccinate] | -1.49% (inactive)
